Results as given in publication PMC5700166.
Changes are numbered by the printed parent chain.

Tests used:
Assay in all cases: protein-binding microarray (PBM); PBM: ~300 nM protein, 6 mM HEPES pH 7.8, 80 mM KCl, 0.5 mM EDTA, 0.5 mM EGTA, 6% glycerol, 35 ng/ul poly-dIdC, 1% milk, 1 h, room temperature; Ap Aiptasia and Nv Nematostella (sea anemones) / Co Capsaspora / Aq Amphimedon (sponge) / Dm Drosophila / Hu human; RHD is the Rel homology domain; high values mean tight binding
Details in all cases: dsDNA, one strand shown
GST-Hu-p50 = GST-Hu-p50 (Homo sapiens, UniProt P19838 7-356)
Sequence of GST-Hu-p50 (P19838 7-356): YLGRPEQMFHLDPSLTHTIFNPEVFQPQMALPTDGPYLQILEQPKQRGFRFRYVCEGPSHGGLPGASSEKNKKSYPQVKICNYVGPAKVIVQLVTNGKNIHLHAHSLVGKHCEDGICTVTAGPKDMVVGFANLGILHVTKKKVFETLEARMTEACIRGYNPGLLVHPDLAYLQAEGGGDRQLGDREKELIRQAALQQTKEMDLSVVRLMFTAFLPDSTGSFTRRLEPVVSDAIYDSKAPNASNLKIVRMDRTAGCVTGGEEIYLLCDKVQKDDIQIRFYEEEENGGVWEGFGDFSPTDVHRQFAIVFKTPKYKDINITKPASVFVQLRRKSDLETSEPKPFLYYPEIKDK

GST-Dm-Relish = target: T1, GST-Dm-Relish (Drosophila melanogaster, UniProt Q94527 99-473)
T1 sequence: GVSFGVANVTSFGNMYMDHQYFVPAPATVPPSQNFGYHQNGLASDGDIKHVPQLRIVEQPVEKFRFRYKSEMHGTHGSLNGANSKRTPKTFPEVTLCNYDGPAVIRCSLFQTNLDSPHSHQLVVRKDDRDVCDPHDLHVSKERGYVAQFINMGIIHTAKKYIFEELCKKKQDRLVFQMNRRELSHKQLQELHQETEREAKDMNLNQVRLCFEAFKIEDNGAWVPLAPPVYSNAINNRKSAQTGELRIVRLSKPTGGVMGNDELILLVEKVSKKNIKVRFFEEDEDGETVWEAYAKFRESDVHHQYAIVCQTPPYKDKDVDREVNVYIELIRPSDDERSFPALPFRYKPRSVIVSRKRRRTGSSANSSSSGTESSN

GST-Aq-NF-kB = target: T2, GST-Aq-NF-kB (Amphimedon queenslandica, UniProt A9Y5G7 2-389)
T2 sequence: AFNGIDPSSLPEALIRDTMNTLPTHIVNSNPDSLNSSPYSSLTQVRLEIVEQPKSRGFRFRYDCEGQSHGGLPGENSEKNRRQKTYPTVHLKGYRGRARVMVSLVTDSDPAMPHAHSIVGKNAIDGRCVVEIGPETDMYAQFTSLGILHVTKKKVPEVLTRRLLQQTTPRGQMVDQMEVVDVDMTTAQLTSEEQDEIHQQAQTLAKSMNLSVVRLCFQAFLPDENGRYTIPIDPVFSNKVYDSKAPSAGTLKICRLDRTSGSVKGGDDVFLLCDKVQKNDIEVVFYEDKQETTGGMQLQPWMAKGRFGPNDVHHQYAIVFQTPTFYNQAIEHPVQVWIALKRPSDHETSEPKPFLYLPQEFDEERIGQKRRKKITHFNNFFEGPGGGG

GST-Ap-NF-kB RHD = target: T3, GST-Ap-NF-kB RHD (Exaiptasia pallida (Aiptasia), UniProt A0A913YAJ5 2-422)
T3 sequence: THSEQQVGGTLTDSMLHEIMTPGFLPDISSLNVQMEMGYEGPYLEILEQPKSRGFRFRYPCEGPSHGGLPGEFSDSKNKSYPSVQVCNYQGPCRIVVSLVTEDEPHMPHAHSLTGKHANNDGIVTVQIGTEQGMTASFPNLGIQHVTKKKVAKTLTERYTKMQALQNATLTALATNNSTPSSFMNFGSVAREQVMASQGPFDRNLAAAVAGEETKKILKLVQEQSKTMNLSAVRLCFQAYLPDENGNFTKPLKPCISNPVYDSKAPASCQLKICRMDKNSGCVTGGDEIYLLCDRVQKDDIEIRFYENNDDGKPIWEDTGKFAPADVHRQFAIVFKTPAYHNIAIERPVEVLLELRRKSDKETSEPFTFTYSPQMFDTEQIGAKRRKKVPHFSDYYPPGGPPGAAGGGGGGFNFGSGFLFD

[1] = target: T4, GST-Nv-NF-kB (Ser allele) (Nematostella vectensis, UniProt A7UNT2 2-411)
T4 sequence: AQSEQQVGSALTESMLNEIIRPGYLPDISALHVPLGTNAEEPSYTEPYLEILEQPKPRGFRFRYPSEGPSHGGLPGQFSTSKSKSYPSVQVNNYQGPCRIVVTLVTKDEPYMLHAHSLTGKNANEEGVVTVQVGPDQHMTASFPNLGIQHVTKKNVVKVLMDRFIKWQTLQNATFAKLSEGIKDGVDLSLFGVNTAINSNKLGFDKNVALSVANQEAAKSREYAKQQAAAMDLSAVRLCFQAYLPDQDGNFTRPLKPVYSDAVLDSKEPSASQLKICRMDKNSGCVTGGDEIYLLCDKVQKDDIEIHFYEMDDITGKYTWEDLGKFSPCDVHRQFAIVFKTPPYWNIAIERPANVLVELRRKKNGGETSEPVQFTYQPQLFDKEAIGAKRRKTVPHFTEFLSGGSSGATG

[2] = target: T5, GST-Nv-NF-kB (Cys allele) (Nematostella vectensis, UniProt E5G601 2-411)
T5 sequence: T4 sequence with R21Q, S66C, N207S, Q215E, A217V, K225E, E268A, E399D

GST-Co-NF-kB = target: T6, GST-Co-NF-kB (Capsaspora owczarzaki, UniProt F1ARL5 200-546)
T6 sequence: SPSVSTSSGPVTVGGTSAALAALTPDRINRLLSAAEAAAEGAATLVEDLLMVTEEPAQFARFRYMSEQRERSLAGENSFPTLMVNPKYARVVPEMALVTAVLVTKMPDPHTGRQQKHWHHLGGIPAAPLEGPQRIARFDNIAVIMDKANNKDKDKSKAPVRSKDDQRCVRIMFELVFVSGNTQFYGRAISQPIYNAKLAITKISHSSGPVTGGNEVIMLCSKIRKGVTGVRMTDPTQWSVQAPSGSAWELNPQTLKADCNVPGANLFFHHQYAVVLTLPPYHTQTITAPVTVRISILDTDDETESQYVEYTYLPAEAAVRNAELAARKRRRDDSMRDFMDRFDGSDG

CCGATTAACATCAGGGCCAAAAATGATGTTAATCGGGTCTTGATTCGCTTGACGCTGCTG
binding signal (GST-Hu-p50): 1.38 z-score

CCGATTAACATCAACAAAATTCCTGATGTTAATCGGGTCTTGATTCGCTTGACGCTGCTG
binding signal (GST-Dm-Relish): 1.6 z-score | binding signal (GST-Aq-NF-kB): 1.34 z-score

CCGATTAACATCAGGAAATGGGATGATGTTAATCGGGTCTTGATTCGCTTGACGCTGCTG
binding signal (GST-Ap-NF-kB RHD): 1.33 z-score

CCGATTAACATCACCTAACTTGATGATGTTAATCGGGTCTTGATTCGCTTGACGCTGCTG
binding signal [1]: 1.07 z-score | binding signal (GST-Hu-p50): 1.66 z-score

CCGATTAACATCACGGAATTTTCTGATGTTAATCGGGTCTTGATTCGCTTGACGCTGCTG
binding signal (GST-Dm-Relish): 1.06 z-score | binding signal (GST-Aq-NF-kB): 2.35 z-score

CCGATTAACATCAGGAAATTGCCTGATGTTAATCGGGTCTTGATTCGCTTGACGCTGCTG
binding signal [2]: 1.05 z-score | binding signal (GST-Hu-p50): 1.3 z-score

CCGATTAACATCACCCCGCATGCTGATGTTAATCGGGTCTTGATTCGCTTGACGCTGCTG
binding signal (GST-Ap-NF-kB RHD): 1.75 z-score | binding signal (GST-Co-NF-kB): 1.97 z-score | binding signal (GST-Hu-p50): 1.34 z-score

CCGATTAACATCACCCTTGCAGGTGATGTTAATCGGGTCTTGATTCGCTTGACGCTGCTG
binding signal (GST-Dm-Relish): 1.5 z-score | binding signal (GST-Aq-NF-kB): 1.27 z-score

CCGATTAACATCATCCCTTGTCATGATGTTAATCGGGTCTTGATTCGCTTGACGCTGCTG
binding signal (GST-Ap-NF-kB RHD): 1.2 z-score

CCGATTAACATCATTTCTTACGGTGATGTTAATCGGGTCTTGATTCGCTTGACGCTGCTG
binding signal (GST-Dm-Relish): 1.25 z-score | binding signal (GST-Hu-p50): 1.44 z-score

CCGATTAACATCAATCAGCGGGGTGATGTTAATCGGGTCTTGATTCGCTTGACGCTGCTG
binding signal (GST-Ap-NF-kB RHD): 1.21 z-score | binding signal (GST-Co-NF-kB): 2.43 z-score

CCGATTAACATCACCCGGCGCAGTGATGTTAATCGGGTCTTGATTCGCTTGACGCTGCTG
binding signal (GST-Ap-NF-kB RHD): 1.17 z-score | binding signal (GST-Co-NF-kB): 2.3 z-score

CCGATTAACATCACCCTACAAGTTGATGTTAATCGGGTCTTGATTCGCTTGACGCTGCTG
binding signal (GST-Co-NF-kB): 3.08 z-score

CCGATTAACATCAAAGAGGAGTCTGATGTTAATCGGGTCTTGATTCGCTTGACGCTGCTG
binding signal [2]: 1.23 z-score

CCGATTAACATCAGATAGGTACTTGATGTTAATCGGGTCTTGATTCGCTTGACGCTGCTG
binding signal [1]: 2.46 z-score

CCGATTAACATCAAGGGGGGATATGATGTTAATCGGGTCTTGATTCGCTTGACGCTGCTG
binding signal (GST-Ap-NF-kB RHD): 5.79 z-score | binding signal [2]: 4.88 z-score | binding signal (GST-Co-NF-kB): 6.15 z-score | binding signal (GST-Dm-Relish): 4.29 z-score

CCGATTAACATCACCAAGTATAGTGATGTTAATCGGGTCTTGATTCGCTTGACGCTGCTG
binding signal (GST-Co-NF-kB): 1.42 z-score

CCGATTAACATCAAGAGAGAAAGTGATGTTAATCGGGTCTTGATTCGCTTGACGCTGCTG
binding signal (GST-Co-NF-kB): 1.16 z-score

CCGATTAACATCACTACCCCGGATGATGTTAATCGGGTCTTGATTCGCTTGACGCTGCTG
binding signal (GST-Ap-NF-kB RHD): 1.88 z-score | binding signal (GST-Co-NF-kB): 3.19 z-score

CCGATTAACATCAAGGGGGGGGATGATGTTAATCGGGTCTTGATTCGCTTGACGCTGCTG
binding signal (GST-Ap-NF-kB RHD): 7.71 z-score | binding signal (GST-Co-NF-kB): 7.64 z-score | binding signal (GST-Dm-Relish): 5.31 z-score

CCGATTAACATCAAGAACCTTCTTGATGTTAATCGGGTCTTGATTCGCTTGACGCTGCTG
binding signal [2]: 1.02 z-score

CCGATTAACATCACCCCATCTCGTGATGTTAATCGGGTCTTGATTCGCTTGACGCTGCTG
binding signal (GST-Ap-NF-kB RHD): 1.2 z-score | binding signal (GST-Co-NF-kB): 2.11 z-score | binding signal (GST-Dm-Relish): 1.42 z-score

CCGATTAACATCACGTGGGGCGTTGATGTTAATCGGGTCTTGATTCGCTTGACGCTGCTG
binding signal [2]: 1.36 z-score

CCGATTAACATCACTGGGAGGGCTGATGTTAATCGGGTCTTGATTCGCTTGACGCTGCTG
binding signal (GST-Ap-NF-kB RHD): 1.08 z-score | binding signal (GST-Co-NF-kB): 1.47 z-score

CCGATTAACATCATGGGGTGTGCTGATGTTAATCGGGTCTTGATTCGCTTGACGCTGCTG
binding signal (GST-Ap-NF-kB RHD): 1.12 z-score | binding signal (GST-Co-NF-kB): 1.28 z-score
